# Results taken from PubChem BioAssay (NCATS).
# “And” between values parts separate entries of the source, which are not always exact repeats. Identical values can stand only once. Results filed as inconclusive are left out. A call without a number means that no potency is given here. A number with no mark means an inactive call. The source made the active and inactive calls. Calls follow the shape of the dose curve; as a rule, active = well fitted curve in the direction sought with a large enough effect; inconclusive = small, poorly fitted or top-dose-only effect, or another doubt; inactive = no such curve, though single readings can be large; an effect the other way counts as inactive or inconclusive. Where a SMILES comes first, the peptide text is derived from it.
# Experiments:
# [1] = molecular target: Cytochrome P450 3A7 (Homo sapiens) (UniProt P24462); test: Cytochrome P450 family 3 subfamily A member 7 (CYP3A7) small molecule antagonists: luciferase biochemical qHTS assay (AID 1963596); also: nearly all actives have a fitted effect of over 40% in size
# Sequence of Cytochrome P450 3A7 (Homo sapiens) (P24462 whole entry, looked up): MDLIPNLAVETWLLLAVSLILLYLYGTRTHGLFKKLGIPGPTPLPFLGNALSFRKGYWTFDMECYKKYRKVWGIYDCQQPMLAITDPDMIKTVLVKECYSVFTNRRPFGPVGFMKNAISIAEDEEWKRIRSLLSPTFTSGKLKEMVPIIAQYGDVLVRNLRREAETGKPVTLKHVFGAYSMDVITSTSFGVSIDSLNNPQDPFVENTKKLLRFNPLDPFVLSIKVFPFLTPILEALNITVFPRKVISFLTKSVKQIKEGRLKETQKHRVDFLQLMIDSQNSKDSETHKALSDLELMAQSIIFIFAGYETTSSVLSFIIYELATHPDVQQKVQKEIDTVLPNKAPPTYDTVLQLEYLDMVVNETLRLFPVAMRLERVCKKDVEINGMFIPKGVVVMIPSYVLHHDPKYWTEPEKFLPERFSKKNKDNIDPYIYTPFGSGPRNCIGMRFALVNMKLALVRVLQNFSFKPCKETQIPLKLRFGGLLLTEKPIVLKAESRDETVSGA
# Procedure, shortened: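 Enzyme-substrate mix + cpd (DMSO), 10 min RT; + NADPH regen system, 1 h RT; + luciferin detection reagent, 20 min RT; luminescence read. Proluciferin substrate, P450-Glo format, 1536-well qHTS.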
# [2] = Viability qHTS for spleen associated tyrosine kinase inhibitor (SYKi) naive MV4-11 cells (AID 1963823); also: nearly all actives have a fitted effect of over 40% in size; also: potency is read from the fitted curve at half-maximal effect
# Procedure, shortened: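 In this viability screen, compounds acted on SYK inhibitor naive MV4-11 cells for three days (72 hr, 37 C). Remaining viable cells were measured by CellTiter-Glo luminescence following a 10 min room-temperature development.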
# [3] = Viability qHTS for spleen associated tyrosine kinase inhibitor (SYKi) drug resistant MV4-11 cells (AID 1963824); also: nearly all actives have a fitted effect of over 35% in size; also: potency is read from the fitted curve at half-maximal effect
# Procedure, shortened: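 CellTiter-Glo luminescence, read 10 min after reagent addition, reports viability after a 72 hr compound exposure. Cells are an MV4-11 line made resistant to SYK inhibition, seeded at 500 per well onto compound-containing plates.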
# [4] = Cellular viability qHTS for adrenocortical cancer (ACC) cell line SW-13 (AID 1963989); details: SW-13 ACC cells viability, CellTiter-Glo, 48 h; activity (max response): stronger effect = lower value;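 also: cells grown in serum-free medium with ITS supplement; nearly all actives have a fitted effect of over 65% in size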
# Procedure, shortened: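 48 h treatment, SW-13 in ITS/DMEM serum-free; doses up to 46 uM; readout CellTiter-Glo luminescence; curve fit four-parameter logistic.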
# [5] = Cellular viability qHTS for adrenocortical cancer (ACC) cell line NCI-H295R (AID 1963990); also: nearly all actives have a fitted effect of over 60% in size; also: potency is read from the fitted curve at half-maximal effect
# Procedure, shortened: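 Compound titrations (up to 46 uM final) are applied to NCI-H295R cultures for 48 h at 37C. Viable cell number is estimated by CellTiter-Glo signal, normalised to DMSO and doxorubicin controls.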
# [6] = Quantitative highthroughput screen to assess conditional lethalithy of NOMO1 cells grown in Human Plasma-Like Medium with dialyzed fetal bovine serum (HPLM+ds) (AID 1963878); also: potency is read from the fitted curve at half-maximal effect; nearly all actives have a fitted effect of over 35% in size
# Procedure, shortened: (§1)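 Each medium arm—HPLM with 10% dialyzed FBS, or RPMI1640 with 5 mM glucose and 10% untreated or dialyzed FBS—was screened against an 11-point, 3-fold compound titration for 48 h at 37 °C, with CellTiter-Glo luminescence as endpoint.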
# [7] = Quantitative highthroughput screen to assess conditional lethalithy of P12 Ichikawa cells grown in Human Plasma-Like Medium with dialyzed fetal bovine serum (HPLM+ds) (AID 1963879); details: Potency: viability; also: potency is read from the fitted curve at half-maximal effect; nearly all actives have a fitted effect of over 35% in size
# Procedure, shortened: as §1
# [8] = Quantitative highthroughput screen to assess conditional lethalithy of SEM cells grown in Human Plasma-Like Medium with dialyzed fetal bovine serum (HPLM+ds) (AID 1963882); also: series mostly up to about 46 µM; nearly all actives have a fitted effect of over 35% in size
# Procedure, shortened: as §1
# [9] = Quantitative highthroughput screen to assess conditional lethalithy of SEM cells grown in RPMI1640 with unreated serum (RPMI+s) (AID 1963883); also: nearly all actives have a fitted effect of over 35% in size
# Procedure, shortened: as §1
# [10] = Quantitative highthroughput screen to assess conditional lethalithy of SEM cells grown in RPMI1640 with dialyzed fetal bovine serum (RPMI+ds) (AID 1963884)
# Procedure, shortened: as §1
smiles,measurement,setting,value
CCCCCCCCCCCCCCCCCCN(C)C,Potency,[1],inactive
same,Potency,[2],inactive
same,Potency,[3],inactive
same,activity (max response),[4],-1.14%
same,Potency,[5],inactive
O=C(Nc1ccc(-c2ccnc(Nc3ccc(N4CCOCC4)cc3)n2)cc1)C1CCCN1 (centres undefined),Potency,[1],inactive
same,Potency,[2],1.66 µM (active)
same,Potency,[3],1.46 µM (active) and 2.35 µM (active)
same,activity (max response),[4],-0.397%
same,Potency,[5],inactive
NS(=O)(=O)c1cc(C2(O)NC(=O)c3ccccc32)ccc1Cl (centres undefined),Potency,[1],inactive
same,Potency,[2],inactive
same,Potency,[3],inactive
same,activity (max response),[4],17.7%
same,Potency,[5],inactive
COC(=O)c1cc(Cl)c(NC(C)=O)cc1OC,Potency,[1],inactive
same,Potency,[2],inactive
same,Potency,[3],inactive
same,activity (max response),[4],11.7%
same,Potency,[5],inactive
NCC(=O)CCC(=O)O,Potency,[1],inactive
same,Potency,[2],inactive
same,Potency,[3],inactive
same,activity (max response),[4],16.5%
same,Potency,[5],inactive
CCOC(=O)C(=O)CCCCCCl,Potency,[1],inactive
same,Potency,[2],inactive
same,Potency,[3],inactive
same,activity (max response),[4],1.38%
same,Potency,[5],inactive
COc1ccc(/C(C)=C/C(=O)O)c(OC)c1,Potency,[1],inactive
same,Potency,[2],inactive
same,Potency,[3],inactive
same,Potency,[5],inactive
Cc1c(NC(=O)c2cccnc2)c(=O)n(-c2ccccc2)n1C,Potency,[1],inactive
same,Potency,[2],inactive
same,Potency,[3],inactive
same,Potency,[5],inactive
CC(=O)Oc1cccc(C)c1,Potency,[1],inactive
same,Potency,[2],inactive
same,Potency,[3],inactive
same,activity (max response),[4],17.7%
same,Potency,[5],inactive
CCOC(=O)c1ccc(OCCN2C[C@H](O)[C@@H](O)[C@H](O)[C@H]2CO)cc1,Potency,[1],inactive
same,Potency,[2],inactive
same,Potency,[3],inactive
same,Potency,[5],inactive
CC(C)(C)c1ccc(C(O)CCCN2CCC(C(O)(c3ccccc3)c3ccccc3)CC2)cc1 (centres undefined),Potency,[1],inactive
same,Potency,[2],21.1 µM (active)
same,Potency,[3],11.9 µM (active)
same,Potency,[5],4.11 µM (active)
NC(CS)C(=O)O (centres undefined),Potency,[1],inactive
same,Potency,[2],inactive
same,Potency,[3],inactive
same,Potency,[5],inactive
CCCCCCCCCCCCCCCCN,Potency,[1],inactive
same,Potency,[2],inactive
same,Potency,[3],inactive
same,Potency,[5],inactive
C/C(=N\O)c1ccc(OCC(=O)N2CCCCC2)cc1,Potency,[1],inactive
same,Potency,[2],inactive
same,Potency,[3],inactive
same,Potency,[5],inactive
Cc1[nH]c(C)c(Cl)c(=O)c1Cl,Potency,[1],inactive
same,Potency,[2],inactive
same,Potency,[3],inactive
same,activity (max response),[4],4.22%
same,Potency,[5],inactive
Cc1cc(C)cc(NC(=O)Cc2ccc(OC(C)(C)C(=O)O)cc2)c1,Potency,[1],inactive
same,Potency,[2],inactive
same,Potency,[3],inactive
same,Potency,[5],inactive
Cc1cc(NS(=O)(=O)c2ccc(N)cc2)nc(C)n1,Potency,[1],inactive
same,Potency,[2],inactive
same,Potency,[3],inactive
same,Potency,[5],inactive
Cc1cc(C(C)(C)C)c(O)c(C(C)(C)C)c1,Potency,[1],inactive
same,Potency,[2],inactive
same,Potency,[3],inactive
same,Potency,[5],25.9 µM (active)
OC[C@H]1O[C@@H](O[C@@H]2[C@@H](CO)O[C@](O)(CO)[C@H]2O)[C@H](O)[C@@H](O)[C@H]1O,Potency,[1],inactive
same,Potency,[2],inactive
same,Potency,[3],inactive
same,Potency,[5],inactive
CC[N+](CC)(CC)CCOC(=O)C(C1CCCC1)C1CCCC1,Potency,[1],inactive
same,Potency,[2],18.8 µM (active)
same,Potency,[3],11.9 µM (active)
same,Potency,[5],inactive
O=c1[nH]c(=O)n([C@H]2C[C@H](O)[C@@H](CO)O2)cc1C(F)(F)F,Potency,[1],inactive
same,Potency,[2],2.11 µM (active) and 1.66 µM (active)
same,Potency,[3],2.11 µM (active) and 2.35 µM (active)
same,Potency,[5],inactive
O=C(OCc1ccccc1)c1ccccc1,Potency,[1],inactive
same,Potency,[2],inactive
same,Potency,[3],inactive
same,Potency,[5],inactive
COC(=O)c1cc(Cl)ccc1OC,Potency,[1],inactive
same,Potency,[2],inactive
same,Potency,[3],inactive
same,activity (max response),[4],-2.06%
same,Potency,[5],inactive
Nc1ncnc2c1C(=O)N(c1ccc(C3CCC(CC(=O)O)CC3)cc1)CCO2 (centres undefined),Potency,[1],inactive
same,Potency,[2],inactive
same,Potency,[3],inactive
same,Potency,[5],inactive
CN(C)[C@@H]1C(=O)C(C(N)=O)=C(O)[C@@]2(O)C(=O)C3=C(O)c4c(O)cccc4C[C@H]3C[C@@H]12,Potency,[1],inactive
same,Potency,[2],inactive
same,Potency,[3],inactive
same,Potency,[5],inactive
O=S(=O)(O)c1ccc(O)cc1,Potency,[1],inactive
same,Potency,[2],inactive
same,Potency,[3],inactive
same,Potency,[5],inactive
C#CCN(C)Cc1ccccc1,Potency,[1],inactive
same,Potency,[2],inactive
same,Potency,[3],inactive
same,Potency,[5],inactive
CC(=O)NC(=O)c1ccccc1O,Potency,[1],inactive
same,Potency,[2],inactive
same,Potency,[3],inactive
same,Potency,[5],inactive
Cc1nc(-c2cn3c(n2)-c2ccc(-c4cnn(C(C)(C)C(N)=O)c4)cc2OCC3)n(C(C)C)n1,Potency,[1],inactive
same,Potency,[2],0.148 µM (active)
same,Potency,[3],2.59 µM (active)
same,Potency,[5],2.51 µM (active)
O=C(Cn1ccnc1[N+](=O)[O-])NCCO,Potency,[1],inactive
same,Potency,[2],inactive
same,Potency,[3],inactive
same,Potency,[5],inactive
OCC(CO)N[C@H]1C[C@](O)(CO)[C@@H](O)[C@H](O)[C@H]1O,Potency,[1],inactive
same,Potency,[2],inactive
same,Potency,[3],inactive
same,activity (max response),[4],4.01%
same,Potency,[5],inactive
O=c1[nH]cnc2c1ncn2[C@@H]1O[C@H](CO)[C@@H](O)[C@H]1O,Potency,[1],inactive
same,Potency,[2],inactive
same,Potency,[3],inactive
same,Potency,[5],inactive
COc1cc(NS(=O)(=O)c2ccc(N)cc2)ncn1,Potency,[1],inactive
same,Potency,[2],inactive
same,Potency,[3],inactive
same,Potency,[5],inactive
CN(C)c1ccc(O)c2c1C[C@H]1C[C@H]3[C@H](N(C)C)C(=O)C(C(N)=O)=C(O)[C@@]3(O)C(=O)C1=C2O,Potency,[1],inactive
same,Potency,[2],20.9 µM (active)
same,Potency,[3],20.9 µM (active)
same,Potency,[5],inactive
CCOC(=O)n1ccn(C)c1=S,Potency,[1],inactive
same,Potency,[2],inactive
same,Potency,[3],inactive
same,Potency,[5],inactive
C=C(CC)C(=O)c1ccc(OCC(=O)O)c(Cl)c1Cl,Potency,[1],inactive
same,Potency,[2],13.3 µM (active)
same,Potency,[3],15 µM (active)
same,Potency,[5],9.2 µM (active)
C[C@H]1O[C@@H](O[C@H]2[C@@H](O)C[C@H](O[C@H]3[C@@H](O)C[C@H](O[C@H]4CC[C@@]5(C)[C@H](CC[C@@H]6[C@@H]5C[C@@H](O)[C@]5(C)[C@@H](C7=CC(=O)OC7)CC[C@]65O)C4)O[C@@H]3C)O[C@@H]2C)C[C@H](O)[C@@H]1O,Potency,[1],inactive
same,Potency,[2],103 nM (active) and 118 nM (active)
same,Potency,[3],58 nM (active) and 118 nM (active)
same,Potency,[5],0.126 µM (active)
CCCn1cnc2c1c(=O)n(CCCCC(C)=O)c(=O)n2C,Potency,[1],inactive
same,Potency,[2],inactive
same,Potency,[3],inactive
same,Potency,[5],inactive
CC[C@H](C)[C@H](N)C(=O)O,Potency,[1],inactive
same,Potency,[2],inactive
same,Potency,[3],inactive
same,Potency,[5],inactive
COc1ccc(C2C(=O)c3ccccc3C2=O)cc1,Potency,[1],inactive
same,Potency,[2],inactive
same,Potency,[3],inactive
same,Potency,[5],inactive
CC(=O)Nc1cccc(O)c1,Potency,[1],inactive
same,Potency,[2],inactive
same,Potency,[3],inactive
same,Potency,[5],inactive
CC1(C)S[C@@H]2[C@H](N=CN3CCCCCC3)C(=O)N2[C@H]1C(=O)O,Potency,[1],inactive
same,Potency,[2],inactive
same,Potency,[3],inactive
same,Potency,[5],inactive
COc1ccccc1O,Potency,[1],inactive
same,Potency,[2],inactive
same,Potency,[3],inactive
same,Potency,[5],28.2 µM (active)
N[C@@H](CCC(=O)N[C@@H](CS)C(=O)NCC(=O)O)C(=O)O,Potency,[1],inactive
same,Potency,[2],inactive
same,Potency,[3],inactive
same,Potency,[5],inactive
CC(=O)N[C@@H](CO)C(=O)N[C@@H](CC(=O)O)C(=O)N[C@@H](CCCCN)C(=O)N1CCC[C@H]1C(=O)O (Ac-SDKP-OH),Potency,[1],inactive
same,Potency,[2],inactive
same,Potency,[3],inactive
same,Potency,[5],inactive
CO[C@@]1(NC(=O)CSC[C@@H](N)C(=O)O)C(=O)N2C(C(=O)O)=C(CSc3nnnn3C)CS[C@@H]21,Potency,[1],inactive
same,Potency,[2],inactive
same,Potency,[3],inactive
same,Potency,[5],inactive
C[N+](C)(C)CCOC(N)=O,Potency,[1],inactive
same,Potency,[2],inactive
same,Potency,[3],inactive
same,Potency,[5],inactive
CC(N)C12CC3CC(CC(C3)C1)C2 (centres undefined),Potency,[1],inactive
same,Potency,[2],inactive
same,Potency,[6],10.5 µM (active)
same,Potency,[7],26.4 µM (active)
same,Potency,[8],inactive
same,Potency,[9],inactive
same,Potency,[10],inactive
same,activity (max response),[4],-5.6% and -7.27%
same,Potency,[5],inactive
Cc1ccc2c(n1)Oc1ccc(C(C)C(=O)OCC(=O)N(C)C)cc1C2 (centres undefined),Potency,[1],inactive
same,Potency,[2],11.9 µM (active)
same,activity (max response),[4],-7.34% and -9.36%
O=C(O)Cc1sc(-c2ccccc2)nc1-c1ccc(Cl)cc1,Potency,[1],inactive
same,Potency,[2],inactive
same,Potency,[3],inactive
same,Potency,[5],inactive
